Data taken from the supplement of paper PMC10981050.
Several values for one entry are separate records, joined by “and”; a condition that tells them apart may be missing. Equal values may be shown once. Where a name gives a salt, the structure may show the parent alone.

Assays:
Test in all cases: cell viability relative to vehicle control; higher = less cytotoxic
Settings in all cases: 10 µM
K562 = tested on: K562
How it was run: (§1)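 CRISPR-edited SRSF2 P95 mutant and isogenic wild-type clones of four leukaemia lines were screened against Selleck bioactive, kinase and epigenetic probe libraries, with identity-inconsistent compounds removed. Compounds were acoustically dispensed into 384-well plates at a single 10 µM dose, with 2000 cells in 50 µL medium per well. After 48 h, supernatant was removed and CellTiter-Glo luminescence was read. Viability was expressed as percent of the on-plate DMSO vehicle control, analysed in Genedata Screener.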

MARIMO = tested on: MARIMO
How it was run: as §1

MOLM14 = tested on: MOLM14
How it was run: as §1

OCI-AML2 = tested on: OCI-AML2
How it was run: as §1

| SMILES | cell viability (K562; SRSF2 genotype: SRSF2 P95H/wt) | cell viability (K562; SRSF2 genotype: SRSF2 wt/wt) [%] | cell viability (MARIMO; SRSF2 genotype: SRSF2 P95H/wt) [%] | cell viability (MARIMO; SRSF2 genotype: SRSF2 wt/wt) [%] | cell viability (MOLM14; SRSF2 genotype: SRSF2 P95H/wt) [%] | cell viability (MOLM14; SRSF2 genotype: SRSF2 wt/wt) [%] | cell viability (OCI-AML2; SRSF2 genotype: P95H/wt) [%] | cell viability (OCI-AML2; SRSF2 genotype: wt/wt) [%] |
| --- | --- | --- | --- | --- | --- | --- | --- | --- |
| COC(=O)C1=C(C#N)NC(C)=C(C(=O)OC(C)C)C1c1cccc([N+](=O)[O-])c1 (centres undefined) [Nilvadipine (ARC029)] | 81.2% and 85.3% | 80.7 | 76 | 79.7 | 80.9 | 84.7 | 103 | 97.2 |
| CN[C@@H](C)C(=O)N[C@H](C(=O)N1CCC[C@H]1C(=O)Nc1snnc1-c1ccccc1)C1CCCCC1 | 98.6% and 96.3% | 97.7 | 101 | 105 | 89.6 | 104 | 102 | 123 |
| COC(=O)[C@@H]1[C@H]2C[C@H]3c4[nH]c5ccccc5c4CCN3C[C@@H]2CC[C@@H]1O [Yohimbine hydrochloride (Antagonil)] | 103% and 98.2% | 96.5 | 95.8 | 103 | 95 | 102 | 94.9 | 96.1 |
| COCCCOc1ccnc(C[S+]([O-])c2nc3ccccc3[nH]2)c1C (centres undefined) [Rebeprazole sodium] | 95.2% and 93.6% | 101 | 104 | 106 | 95.6 | 102 | 97.4 | 113 |
| COc1ccc(CCc2cc(OC)c(OC)c(OC)c2)cc1O [Erianin] | 10.3% and 30.2% | 25.3 | 6.09 | 6.67 | 1.16 | 1.16 | 1.03 | 2.9 |
| CC(=O)OC(C)C(C)C(=O)OCC12C3CC(C)(C)[C@H](O[C@@H]1C[C@]1(C)C3=CCC3C4(C)CCC(O[C@@H]5O[C@H](C(=O)O)[C@@H](O[C@H]6O[C@H](CO)[C@@H](O)[C@H](O)[C@H]6O)[C@H](O)[C@H]5O[C@@H]5OC[C@@H](O)[C@H](O)[C@H]5O)[C@](C)(CO)C4CCC31C)C2O (some centres undefined) [Sodium Aescinate] | 90.7% and 98.9% | 93.9 | 95.5 | 96.8 | 89.4 | 92.3 | 88.5 | 93.2 |
| C[C@]12CC[C@@H]3c4ccc(O)cc4CC[C@H]3[C@@H]1C[C@@H](O)[C@@H]2O [Estriol] | 104% and 92.3% | 87.9 | 86.4 | 99.5 | 101 | 99.9 | 91 | 101 |
| Cn1cc(-c2cnn3c(N)c(Br)c([C@@H]4CCCNC4)nc23)cn1 | 42.2% and 58.8% | 25.3 | 50.4 | 61.6 | 12.8 | 7.07 | 9.84 | 11.1 |
| CN(C)/N=N/c1[nH]cnc1C(N)=O [Dacarbazine (DTIC-Dome)] | 117% and 112% | 110 | 108 | 107 | 97.6 | 108 | 107 | 112 |
| CC[C@@H](N)CNc1ccnc(-c2cc(-c3cnn(C)c3)ccc2O)n1 | 5.05% and 8.35% | 7.08 | 2.69 | 1.1 | 0.8 | 0.44 | 1.45 | 10.8 |
| CC(=O)O[C@H](CC=C(C)C)C1=CC(=O)c2c(O)ccc(O)c2C1=O [Acetylshikonin] | 4.63% and 1.27% | 1.38 | 0.73 | 0.66 | 0.73 | 0.53 | 0.72 | 0.59 |
| Nc1ncnc2c1ncn2[C@@H]1O[C@H](CO)[C@@H](O)[C@@H]1O [Vidarabine monohydrate] | 105% and 101% | 110 | 86 | 98.5 | 97.6 | 103 | 110 | 119 |
| COC(=O)C1=COC(OC2OC(CO)C(O)C(O)C2O)C2C(C)CC(=O)C12O (centres undefined) [Hastatoside] | 108% and 101% | 107 | 104 | 99.3 | 108 | 104 | 99.5 | 102 |
| CCC(=O)NS(=O)(=O)c1ccc(-c2c(-c3ccccc3)noc2C)cc1 [Parecoxib] | 100% and 96.7% | 97.5 | 101 | 108 | 101 | 101 | 88.3 | 99.7 |
| C[C@@H](Nc1nc(N[C@H](C)C(F)(F)F)nc(-c2cccc(Cl)n2)n1)C(F)(F)F [Vorasidenib (AG-881)] | 91.3% and 90.9% | 84.7 | 88.3 | 105 | 89 | 85.3 | 104 | 98.3 |
| Cc1ccccc1-c1cc(N2CCN(C)CC2)ncc1N(C)C(=O)C(C)(C)c1cc(C(F)(F)F)cc(C(F)(F)F)c1 [Netupitant] | 90.3% and 95.2% | 94.6 | 104 | 93.8 | 107 | 98.4 | 70.3 | 75.3 |
| CC(C)(C)c1cc(NC(=O)Nc2ccc(Oc3ccnc4[nH]c(=O)cnc34)cc2F)n(-c2ccccc2)n1 | 30% and 44% | 25.7 | 14.6 | 9.05 | 7.07 | 2.65 | 6.64 | 15.8 |
| CN1Cc2c(ccc3c2OCO3)[C@@]2(C)[C@@H](O)Cc3cc4c(cc3[C@@H]12)OCO4 [Corynoline] | 18.7% and 28.5% | 24.2 | 8.07 | 9.1 | 8.94 | 3.23 | 5.69 | 13 |
| Nc1ccc(S(=O)(=O)Nc2ncccn2)cc1 [Sulfadiazine] | 108% and 105% | 108 | 114 | 110 | 103 | 108 | 111 | 110 |

| SMILES | cell viability (K562; SRSF2 genotype: SRSF2 P95H/wt) | cell viability (K562; SRSF2 genotype: SRSF2 wt/wt) [%] | cell viability (MARIMO; SRSF2 genotype: SRSF2 P95H/wt) [%] | cell viability (MARIMO; SRSF2 genotype: SRSF2 wt/wt) [%] | cell viability (MOLM14; SRSF2 genotype: SRSF2 P95H/wt) [%] | cell viability (MOLM14; SRSF2 genotype: SRSF2 wt/wt) [%] | cell viability (OCI-AML2; SRSF2 genotype: P95H/wt) [%] | cell viability (OCI-AML2; SRSF2 genotype: wt/wt) [%] |
| --- | --- | --- | --- | --- | --- | --- | --- | --- |
| NCCCC[C@@H]1NC(=O)[C@@H](Cc2ccccc2)NC(=O)[C@H](CC(=O)O)NC(=O)CNC(=O)[C@H](CCCN=C(N)N)NC1=O [Cyclo (-RGDfK)] | 98.8% and 104% | 103 | 98.6 | 103 | 98.5 | 101 | 108 | 118 |
| CC(=O)OC/C=C(\C)CCC=C(C)C [Geranyl acetate] | 102% and 95.2% | 107 | 104 | 112 | 99.2 | 111 | 97.2 | 103 |
| CCn1cc(C(=O)O)c(=O)c2cc(F)c(N3CCNCC3)cc21 [Norfloxacin (Norxacin)] | 91.3% and 98.8% | 90.9 | 88.7 | 95.5 | 90.5 | 91.8 | 97.4 | 91.5 |
| CN1C(=O)[C@@H](NC(=O)c2n[nH]c(Cc3ccccc3)n2)COc2ccccc21 | 97.3% and 106% | 103 | 103 | 105 | 103 | 106 | 106 | 106 |
| C[C@@]1(CO)C[C@@H](O)C[C@@]2(C)[C@@H]3CC[C@](C)([C@@H](O)CO)C=C3CC[C@H]12 [Kirenol] | 98.1% and 101% | 97.7 | 89.3 | 96.2 | 107 | 104 | 94.6 | 101 |
| CN(C)CCN1C(=O)c2cccc3cc(N)cc(c23)C1=O [Amonafide] | 33.8% and 37.6% | 32.1 | 7.66 | 10.7 | 0.3 | 0.27 | 0.94 | 2.97 |
| CC1(C)[C@@H](OC(=O)CCC(=O)O)CC[C@]2(C)[C@H]3C(=O)C=C4[C@@H]5C[C@@](C)(C(=O)O)CC[C@]5(C)CC[C@@]4(C)[C@]3(C)CC[C@@H]12 [Carbenoxolone disodiuM] | 95.9% and 92.2% | 88 | 96.2 | 99 | 91.8 | 96.7 | 89.3 | 103 |
| C[C@]12CCC(=O)C=C1CC[C@@H]1[C@@H]2[C@@H](O)C[C@@]2(C)[C@H]1CC[C@]2(O)C(=O)CO [Hydrocortisone (Cortisol)] | 99.7% and 98.6% | 110 | 105 | 99 | 107 | 100 | 109 | 118 |
| COc1cc(CO)ccc1O [Vanillyl Alcohol] | 97.3% and 89.7% | 88.8 | 94.9 | 100 | 92.1 | 95.9 | 92.4 | 91.7 |
| CCn1c2ccccc2c2cc(CNCc3ccccc3OC)ccc21 [HLCL-61 hydrochloride] | 81.8% and 88% | 84.8 | 73.9 | 84.8 | 75 | 88.9 | 65.8 | 76.6 |
| CCCCNc1ncc(-c2ccc(CN3CCOCC3)cn2)c(NC2CCC(O)CC2)n1 (centres undefined) | 70.7% and 94.8% | 88 | 60.7 | 62.3 | 7.3 | 4.78 | 16.1 | 22.9 |
| COc1ccc2cc([C@H](C)C(=O)O)ccc2c1 [Naproxen Sodium] | 99.4% and 104% | 96.2 | 101 | 97.2 | 98.6 | 102 | 105 | 98.7 |
| CN(CC(=O)N(Cc1ccc(C2CCCCC2)cc1)c1ccc(C(=O)NO)cc1)S(=O)(=O)c1c(F)c(F)c(F)c(F)c1F | 0.47% and 0.41% | 0.42 | 0.5 | 0.67 | 0.26 | 0.33 | 0.18 | 0.24 |
| O=C1NC(=NCc2cccs2)S/C1=C\c1ccc2ncccc2c1 | 92% and 98.2% | 98.2 | 50.9 | 77.9 | 37 | 41.1 | 53.8 | 57.1 |
| NC(=O)c1ccc(-c2nc(-c3ccc4c(c3)OCCO4)c(-c3ccccn3)[nH]2)cc1 | 102% and 103% | 92.9 | 98.5 | 103 | 97.5 | 97.6 | 99.6 | 96.8 |
| CC(C)NC[C@@H](C(=O)N1CCN(c2ncnc3c2[C@H](C)C[C@H]3O)CC1)c1ccc(Cl)cc1 [Ipatasertib (GDC-0068)] | 90.8% and 87.6% | 86.3 | 80.8 | 80 | 51.1 | 56.6 | 72.1 | 81.2 |
| COc1cc(NC(=O)c2ccccn2)ccc1Cl | 85.2% and 86.2% | 94.1 | 87.1 | 92.4 | 99 | 95.3 | 88.4 | 80 |
| CCC1(c2c[nH]cn2)Cc2ccccc2C1 [Atipamezole hydrochloride] | 90.5% and 99.4% | 104 | 92.4 | 99.1 | 96.2 | 99.7 | 98.5 | 95.2 |
| COC(=O)[C@H](CC(C)C)NC(=O)c1ccc(NC[C@@H](N)CS)cc1-c1cccc2ccccc12 [GGTI 298 TFA salt] | 7.41% and 14.8% | 31.9 | 55 | 51.1 | 41 | 50.6 | 40.6 | 37.7 |
